14 compounds from PubChem BioAssay (EPA / NIEHS) can be followed below.

Records with an inconclusive call do not appear. Active and inactive are the calls of the source. The calls were made as follows: active = hit-call score of the fitted dose curve at least 0.9, where 1 is the maximum; inconclusive = response in the unintended direction; inactive = score below 0.9.

Chain of human Elastase, ELANE (gene 1991) (P08246 whole entry, looked up): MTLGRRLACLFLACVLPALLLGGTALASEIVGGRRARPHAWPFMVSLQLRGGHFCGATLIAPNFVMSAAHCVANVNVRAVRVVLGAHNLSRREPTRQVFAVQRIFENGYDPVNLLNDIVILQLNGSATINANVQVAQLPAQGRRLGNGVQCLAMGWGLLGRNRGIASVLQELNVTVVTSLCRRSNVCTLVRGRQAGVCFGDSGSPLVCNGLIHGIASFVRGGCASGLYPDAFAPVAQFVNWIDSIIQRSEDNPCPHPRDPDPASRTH

This experiment addresses human Elastase, ELANE (gene 1991) (UniProt P08246). Nature of the experiment: NVS_ENZ_hElastase: NovaScreen (NVS) Enzymatic Assay for human Elastase (AID 2283153). On the procedure:
NVS_ENZ_hElastase is a biochemical, single-readout assay that uses extracted gene-proteins from Human neutrophils in a cell-free assay. Measurements were taken 1.5 hours after chemical dosing in a 96-well plate.NVS_ENZ_hElastase is one of one assay component(s) measured or calculated from the NVS_ENZ_hElastase assay. It is designed to make measurements of enzyme activity, a form of enzyme reporter, as detected with absorbance signals by Spectrophotometry technology.Data from the assay component NVS_ENZ_hElastase was analyzed into 1 assay endpoint. This assay endpoint, NVS_ENZ_hElastase, was analyzed in the positive analysis fitting direction relative to DMSO as the negative control and baseline of activity. Using a type of enzyme reporter, loss-of-signal activity can be used to understand changes in the enzymatic activity as they relate to the gene ELANE. Furthermore, this assay endpoint can be referred to as a primary readout, because this assay has produced multiple assay endpoints where this one serves a enzymatic activity function. To generalize the intended target to other relatable targets, this assay endpoint is annotated to the protease intended target family, where the subfamily is serine protease.
Binding assays used specific radioligands (tritiated, iodinated) with non-radioactive competitive displacement ligands in agonist or antagonist protocols (as indicated) and various reference compounds and inhibitors to titrate specific binding to receptors and transporters. Most enzyme assays (CYPs, kinases, phosphatases, proteases, HDACs) used recombinant protein and specific substrates (fluorescence mostly, some colorimetric and radioactive) and inhibitors, followed by a biochemical separation of substrate and product. All assays for the biochemical HTS were initially run in duplicate at a single concentration (10 uM for CYP450 assays and 25 uM for all others). Assay-chemical combinations meeting a pre-defined threshold (e.g., 30% inhibition and other criteria defined below) were then run in singleton concentration-response format with maximum concentration of 20 uM for CYPs and 50 uM for all others. Each assay was run with positive and negative controls, and concurrent controls on every plate. The follow-up (secondary) screen tested active chemical-pairs in concentration series, as well as a few additional assays not tested in the primary screen, some selected negative inactives, and several cases re-run in the concentration series for confirmatory purposes.
As for `COc1ccc2cc(S(=O)(=O)N[C@H](CC(=O)N[C@H](Cc3ccc(CN4[C@H](C)CCC[C@@H]4C)cc3)C(=O)N(C)C(C)C)c3ccc4c(c3)OCO4)ccc2c1`, the half-maximal activity concentration (AC50) is 9.38 µM (active).
For `O=C(O)c1ccccc1-n1cc(C(=O)O)c(=O)c2cc(Nc3c(F)cc(F)cc3Cl)c(Cl)cc21`, the AC50 was 18.4 µM (active).
`CCCCCCCCOC(=O)c1cc(O)c(O)c(O)c1`: the AC50 is 12.5 µM (active).
Same read-out and setting: in the case of `CCCCCCCCCCCO` it was 27.4 µM (active).
With `O=C1O[C@H]([C@@H](O)CO)C(O)=C1O`, the result was inactive.
As to `CC[C@@H]1C[C@H](N(Cc2cc(C(F)(F)F)cc(C(F)(F)F)c2)C(C)=O)c2cc(C(F)(F)F)ccc2N1C(=O)OC(C)C`, the compound was called inactive.
`CCN(Cc1cccnc1)C(=O)c1cccc(Cl)c1[C@]1(C)C(=O)N(Cc2ccc(OC)cc2OC)c2ccc(Cl)cc21`: the AC50 was 3.84 µM (active).
The same measure, in the same setting: in the case of `O=C1CCC(C2CCCCC2)CC1` it was 10 µM (active).
Consider `CC/C(=C(/CC)c1ccc(O)cc1)c1ccc(O)cc1`, for which the compound was classed as inactive.
Regarding `Cc1c2ccccc2c(C)c2c1ccc1ccccc12`, the AC50 was 14.3 µM (active).
The same measure, in the same setting: with `CN1C(=O)N(c2ccccc2Br)Cc2cnc(Nc3ccc4c(c3)OCC(CO)O4)nc21` (centres undefined) the figure was 17 µM (active); with `CN(C)C(=O)C1(N2CCCCC2)CCN(CC[C@@]2(c3ccc(Cl)c(Cl)c3)CN(C(=O)c3ccccc3)CCO2)CC1`, 19 µM (active).
For `CCN(Cc1cccc(S(=O)(=O)O)c1)c1ccc(C(=C2C=CC(=[N+](CC)Cc3cccc(S(=O)(=O)O)c3)C=C2)c2ccccc2S(=O)(=O)[O-])cc1`, the AC50 was 3.18 µM (active).
Same read-out and setting: with `CC(C)(C)c1csc(-c2cc3cc(OCc4ccccc4CC(=O)O)ccc3o2)n1` the figure was 12.5 µM (active).

For orientation: AC50 means the concentration at which the activity in the assay is half-maximal.
